# Laboratory results reported in PubChem BioAssay AID540317 (National Center for Advancing Translational Sciences (NCATS), 2011).
# The whole screen tested about 390,000 compounds, of which about 2,200 (0.56%) were called active. A call without a number means that no potency is given here. Roughly 3% stayed inconclusive and do not appear here. The call rests on the fitted dose curve; in most records, active means well fitted inhibition curve with a large enough effect; inconclusive means small, poorly fitted or top-dose-only effect; inactive means no such curve, though single readings can be large or run the other way. Only a selection was taken, and actives are over-represented in it overall.
# Target: Chromobox protein homolog 1 (Homo sapiens) (UniProt P83916)
# Experiment: HTS for Inhibitors of HP1-beta Chromodomain Interactions with Methylated Histone Tails; further: nearly all actives have a fitted effect of over 70% in size
# Conditions: AlphaScreen HP1-beta / biotin-H3K9me3 peptide binding; series mostly up to 114 µM
# In short: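 Compound inhibition of the preformed complex between 50 nM HP1-beta and 50 nM biotinylated H3K9me3 peptide was read by AlphaScreen. Buffer was PBS pH 7.4 with 0.01% Tween-20. Incubations ran 30 min at room temperature, with 10 ug/mL donor/acceptor beads.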
# Potency means the concentration at half of the fitted maximal effect.
# Sequence of Chromobox protein homolog 1 (Homo sapiens) (P83916 whole entry, looked up): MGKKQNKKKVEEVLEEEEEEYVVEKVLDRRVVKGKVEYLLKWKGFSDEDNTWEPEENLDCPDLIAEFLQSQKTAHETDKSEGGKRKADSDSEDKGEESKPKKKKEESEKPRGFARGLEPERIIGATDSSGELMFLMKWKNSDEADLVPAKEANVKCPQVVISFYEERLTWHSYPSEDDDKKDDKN
row,SMILES,Potency
1,O=C(Nc1ccccc1Br)c1cc(CN2CCCC2)on1,inactive
2,CCOc1ccccc1NC(=O)CSc1ncc(S(=O)(=O)c2ccc(C(C)(C)C)cc2)c(=O)[nH]1,inactive
3,Nc1ccc2nc3c(=O)[nH]c(=S)[nH]c3nc2c1,2 µM (active)
4,COCCCn1c(SCC(=O)NC2CCCC2)nnc1-c1ccccc1,inactive
5,CCOC(=O)N1CCN(C(c2cccnc2)c2ccc3cccnc3c2O)CC1 (stereo not drawn),8.91 µM (active)
6,Cc1ccc(-c2nc3ccccn3c2Nc2ccc(F)cc2)o1,inactive
7,O=C(C1CCC1)N1CCN(S(=O)(=O)c2ccc([N+](=O)[O-])cc2)CC1,inactive
8,COc1ccc(S(=O)(=O)Nc2cc3c(C(=O)OC(C)C)c(C)oc3c3ccccc23)cc1,inactive
9,COc1ccccc1-c1nnc(C2CCN(C(=O)c3ccc(Cl)cc3)CC2)o1,inactive
10,CC(=O)N1CCCc2cc(S(=O)(=O)N3CCC(C(=O)NC4CCCCC4)CC3)ccc21,inactive
11,O=S(=O)(c1ccc(Cl)cc1)c1nnn2c1nc(NC1CCCC1)c1sccc12,inactive
12,Cc1nc(N2CCOCC2)c2c(C(=O)NCc3cccc(Cl)c3)c(C)oc2n1,inactive
13,CC(C)c1ccc(NS(=O)(=O)c2ccc3[nH]cc(C(=O)NC4CCCC4)c(=O)c3c2)cc1,inactive
14,COc1ccc(C)cc1N(C)C(=O)c1c(C)oc2ncnc(N3CCOCC3)c12,inactive
15,O=C1/C(=C/c2ccc3c(c2)OCO3)CCC/C1=C\c1ccc2c(c1)OCO2,28.2 µM (active)
16,CCOC(=O)C1=C(NC(=S)NC(=O)c2ccccc2)c2ccccc2CC1(C)C,inactive
17,Oc1ccc(Cl)cc1C1C=C(c2ccc3c(c2)OCO3)NC(c2c(F)cccc2Cl)N1 (stereo not drawn),inactive
18,COc1cc(/C=C/C(=O)O)cc(S(=O)(=O)Nc2ccccc2C(=O)NCCc2ccccc2)c1OC,inactive
19,O=C(CSc1nc(-c2cccc(F)c2)[nH]c1-c1ccccc1)Nc1ccc2c(c1)OCO2,inactive
20,Cc1ccc(-c2cn3c(n2)sc2cc(C(=O)NCCCc4ccccc4)ccc23)cc1,inactive
21,COc1ccc(CNC(=O)C2CCC(CNc3c(N4CCOCC4)c(=O)c3=O)CC2)cc1 (stereo not drawn),inactive

row,SMILES,Potency
1,COc1cccc(CNC(=O)Cn2c(=O)c3cccn3c3ccc(F)cc32)c1OC,inactive
2,O=C(NCc1ccccc1)c1cc(-c2cccc(Cl)c2)on1,inactive
3,Cc1sc(NC(=O)C2C3CCC(O3)C2C(=O)O)c(C(=O)OC(C)C)c1-c1ccc(Cl)cc1 (stereo not drawn),4.47 µM (active)
4,CCC(=O)N1CCc2cc(S(=O)(=O)NC(C(=O)Nc3ccc(C(C)=O)cc3)C(C)C)ccc21 (stereo not drawn),inactive
5,Cc1ccc(-c2onc(C)c2C)cc1S(=O)(=O)Nc1ccccn1,inactive
6,COCCNc1ncnc2c1c(-c1ccccc1)cn2-c1ccc(C)c(Cl)c1,inactive
7,COc1ccc(NC(=O)CSc2nc3ncccc3[nH]2)c(OC)c1,inactive
8,CCOc1ccc(Nc2nc(Cc3nnc(SCC(=O)NC4CCCC4)n3C)cs2)cc1,inactive
9,CC(=O)Oc1ccc(C(C)=O)c2c1OCCO2,inactive
10,CC(C)(C)C(=O)OCc1nc(-c2ccc(O)c(O)c2)cs1,70.8 µM (active)
11,CNC(=O)[C@]1(C(F)(F)F)C[C@H](CCc2ccccc2)CCCO1,inactive
12,N#Cc1c(N2CCCCC2)nc(N)c2c(N)nc(SCC(=O)O)cc12,35.5 µM (active)
13,CCCCSc1ncnc2c1sc1nc(N3CCOCC3)c3c(c12)CCCC3,inactive
14,COc1cc(/C=N\Nc2nc(-c3cccs3)c(NC(C)=O)s2)ccc1O,22.4 µM (active)
15,COc1ccc(Br)cc1/C=N/Nc1ccc(S(=O)(=O)Nc2ccccc2C(=O)O)cc1[N+](=O)[O-],22.4 µM (active)
16,Cc1ccc(Cn2cc(CCC(=O)NCc3ccc(OC(C)C)cc3)c3ccccc32)cc1,inactive
17,CCOC(=O)c1c(C)n(S(=O)(=O)c2ccc(C)cc2C)c2ccc(NS(=O)(=O)c3ccc(C)cc3C)cc12,inactive
18,Cc1cccc(N2CCN(C(=O)Cn3ncc4c5ccccc5n(C)c4c3=O)CC2C)c1 (stereo not drawn),inactive
19,COc1ccc(S(=O)(=O)NCC(c2ccc(N(C)C)cc2)N2CCCC2)cc1 (stereo not drawn),inactive
20,CCOC(=O)c1c(C)oc2nc(C)nc(Nc3ccc(CC)cc3)c12,inactive
21,COc1ccc(NC(=O)c2sc3nc[nH]c(=O)c3c2C)cc1,inactive

row,SMILES,Potency
1,O=C(CC1C(=O)N(c2ccccc2)C(=O)N1CCc1cccs1)Nc1ccc(F)cc1 (stereo not drawn),inactive
2,O=S(=O)(NCCS(=O)(=O)N1CCN(c2ccccc2)CC1)c1ccc(Cl)cc1,inactive
3,O=C(O)c1ccccc1N=N/C(=N/Nc1cc(S(=O)(=O)O)ccc1O)c1ccccc1,10 µM (active)
4,CCCCC(=O)OC1=CN(Cc2ccccc2)S(=O)(=O)c2ccccc21,inactive
5,O=C(CN1CCCCCC1)Nc1ccc(Br)cc1[N+](=O)[O-],50.1 µM (active)
6,COc1ccc(N2CCN(S(=O)(=O)c3cc(Br)cnc3N)CC2)cc1,inactive
7,C=CCN(CC=C)CCOc1ccccc1[N+](=O)[O-],39.8 µM (active)
8,COc1ccccc1CN1CCC(CNC(=O)c2cnn(-c3cccc(Cl)c3)c2C2CCN(C(=O)OC(C)(C)C)CC2)CC1,inactive
9,COC(=O)C(CC(C)C)NS(=O)(=O)c1cc(Br)ccc1Br (stereo not drawn),inactive
10,COc1ccc(CN(Cc2ccccc2)C(=O)c2ccc(O)cc2)cc1COc1ccc(NC(C)=O)cc1,inactive
11,CCN(CC)Cc1nc2sc(C)c(C)c2c(=O)[nH]1,inactive
12,Cc1ccc(C)c(N2CCN(c3ccc4cc(S(=O)(=O)N5CCC(C)CC5)ccc4n3)CC2)c1,inactive
13,C=C1CCN(C(CC(C)C)C(=O)NCc2cc(OC)c(OC)c(OC)c2)S(=O)(=O)c2ccccc21 (stereo not drawn),inactive
14,O=C1CC(c2ccccc2)CC2=C1C(c1ccco1)n1nc(C(F)(F)F)nc1N2 (stereo not drawn),inactive
15,Cc1cccc(-n2c(N)c(C(=O)N3CCN(C)CC3)sc2=S)c1,7.94 µM (active)
16,COc1ccc(C2=NC3(CCCCC3)N(CC(=O)Nc3ccc(C(C)C)cc3)C2=O)cc1,inactive
17,O=C(Nc1cc2c3c(c1)C1CCCC1CN3CC1CCCC21)c1ccc([N+](=O)[O-])cc1 (stereo not drawn),11.2 µM (active)
18,Cc1sc2nc(CC(N)=O)[nH]c(=O)c2c1-c1ccccc1,inactive
19,Cc1cc(C)c(C=NNc2nc3c([nH]2)c(=O)n(C)c(=O)n3C)c(C)c1,inactive
20,CCCCCCC1(C)NC(c2ccc3c(c2)OCO3)=CC(c2ccccc2O)N1 (stereo not drawn),inactive
21,O=C(CNS(=O)(=O)c1cccs1)N1CCN(c2ccccc2Cl)CC1,inactive
